Here are results for 26 compounds from PubChem BioAssay (Tox21).

Assay [1] is described as follows: qHTS assay for small molecule agonists of the p53 signaling pathway (AID 651631; calls by dose curve; further: nearly all actives have a fitted effect of over 15% in size). The essentials:
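p53RE-bla HCT-116 cells; compounds 16 h, 37 °C; LiveBLAzer B/G FRET substrate 2 h RT; fluorescence intensity read-out, qHTS format.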
For orientation: In qHTS, concentration-response curves come from the screen itself.

Assay [2] in a line: qHTS assay for small molecule agonists of the p53 signaling pathway - cell viability (AID 651633; calls by dose curve;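 further: p53RE-bla HCT reporter cells with a stable beta-lactamase p53 reporter; series mostly up to about 83 µM; nearly all actives have a fitted effect of over 30% in size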). Put shortly:
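p53RE-bla cells were treated with compound for 16 hours at 37 C. Cytotoxicity was then measured as CellTiter-Glo luminescence after 30 min at room temperature.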

Assay [3] can be described thus: qHTS assay for small molecules that induce genotoxicity in human embryonic kidney cells expressing luciferase-tagged ATAD5 - cell viability (AID 651634; calls by dose curve; further: nearly all actives have a fitted effect of over 25% in size). Put shortly:
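Fluorescence from CellTiter-Fluor, reporting protease activity within live cells, served as the viability read-out. HEK293T cells carrying luciferase-tagged ATAD5 had been treated with compound for 15.5 hr at 37C.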

The nature of assay [4]: qHTS assay for small molecule disruptors of the mitochondrial membrane potential (AID 720635). Further: potency means the concentration at half of the fitted maximal effect. Put shortly: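 HepG2 cells exposed to compound 1 hr at 37C, then Mito-MPS dye 30 min. Ratio read of aggregate (540/590 nm) versus monomer (490/535 nm) fluorescence.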
A short description of assay [5]: qHTS assay to test for compound auto fluorescence at 590 nm (red) in HepG2 cells (AID 720674). The essentials: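 Fluorescence at 590 nm emission following 540 nm excitation was recorded from HepG2 wells one hour after compound transfer, with DMSO-only wells as vehicle and Rose Bengal sodium equivalency as the scale.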
A short description of assay [6]: qHTS assay to test for compound auto fluorescence at 460 nm (blue) in HEK293 cells (AID 720678). Further: potency means the concentration at half of the fitted maximal effect. Put shortly:
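HEK293 cells (2,000 per well, medium with 10% dialyzed FBS) attached for 4-5 hr at 37C, then received compound and stood overnight at 37C, 5% CO2. Blue fluorescence was read at Ex/Em 405/460 nm and expressed relative to triamterene.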

A short description of assay [7]: qHTS assay to test for compound auto fluorescence at 590 nm (red) in HEK293 cells (AID 720679). The essentials:
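HEK293 cells (2,000/well, medium with 10% dialyzed FBS) attached for 4-5 hr at 37C, received 23 nL compound and were incubated overnight at 37C, 5% CO2. Red fluorescence was then read at 540/590nm Ex/Em, referenced to Rose Bengal sodium.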

The nature of assay [8]: qHTS assay for small molecules that induce genotoxicity in human embryonic kidney cells expressing luciferase-tagged ATAD5 (AID 651632). Further: nearly all actives have a fitted effect of over 15% in size. The essentials:
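ATAD5-luc HEK293T, 2,000 cells/well; cpd or DMSO pin-transferred; 16 hr, 37C/5% CO2; Amplite 30 min RT; luminescence.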

Assay [9] is described as follows: qHTS assay for small molecule disruptors of the mitochondrial membrane potential - cell viability (AID 720634; calls by dose curve; further: nearly all actives have a fitted effect of over 20% in size; further: potency means the concentration at half of the fitted maximal effect). Put shortly:
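Cells: HepG2, 2,000/well, attached overnight. Compound 1 hr, 37 C/5% CO2. +m-MPI dye, +CellTiter-Glo 30 min RT. Readout: luminescence (ATP).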

Assay [10] in a line: qHTS assay to test for compound auto fluorescence at 535 nm (green) in HepG2 cells (AID 720675).

A number with no mark means an inactive call. Inconclusive results are not listed. The source made the active and inactive calls. Unless noted, the call rests on the fitted dose curve; in most records, active means well fitted curve in the direction sought with a large enough effect in the repeat runs; inconclusive means weak or mixed curves; inactive means no such curve, though single readings can be large; an effect the other way counts as inactive or inconclusive.
On the % scale 0 is the no-effect control and ±100 the full control effect; tags describe the fitted curve by direction and shape or compound fluorescence and quenching.

Consider `Cc1c(N=C=O)cccc1N=C=O`, for which the Potency entry in assay [1], in assay [2], in assay [3], in assay [4] and in assay [6] was “inactive” in each case. The result in assay [5] and in assay [7] was inactive.

Turning to `FC(F)(Cl)C(F)(Cl)Cl`, the Potency result in assay [8], in [2], in [3], in [9], in assay [4] and in assay [6] was “inactive” in each case. The call in assay [5], in [10] and in assay [7] was inactive.

For the compound `CCCCCCCCCCCCSCCOCCO`, the Potency result in assay [8], in assay [2], in assay [3], in assay [9] and in assay [4] was “inactive” each time. Also, the call in [5], in assay [10] and in assay [7] was inactive.

As to `CCOC(C)OCC`, the Potency result in assay [8], in [2], in assay [3] and in assay [9] was “inactive” each time. The result in assay [5], in assay [10] and in [7] was inactive.

Consider `O=c1c2ccccc2oc2ccccc12`, for which the Potency result in assay [8], in assay [2], in [3], in assay [9], in assay [4] and in assay [6] was “inactive” in each case. The compound was classed as inactive in assay [5], in assay [10] and in [7].

Turning to `CC(C)CC(C)(C)C`, the Potency result in [8], in [2], in assay [3], in assay [9] and in [4] was “inactive” throughout. Also, the result in [5], in assay [10] and in [7] was inactive.

Take `CCOCCn1c(N2CCCN(C)CC2)nc2ccccc21`: the Potency result in assay [8], in assay [2], in assay [3], in assay [9], in assay [4] and in assay [6] was “inactive” throughout. Besides, the result in [5], in assay [10] and in assay [7] was inactive.

For the compound `Cc1c(-c2cccnc2)c2ccccc2n1CCCCC(=O)O`, the Potency entry in assay [8], in assay [2], in [3], in [9] and in [6] was “inactive” in each case. The compound was classed as inactive in assay [5], in [10] and in assay [7].

`O=C(O)c1ccc(O)c(O)c1`: the Potency entry in [8], in [2], in [3], in assay [9] and in [6] was “inactive” in each case. Besides, the result in assay [5], in assay [10] and in assay [7] was inactive.

For the compound `Cc1c(Nc2ncccc2C(=O)O)cccc1C(F)(F)F`, the Potency result in [1] and in [3] was “inactive” throughout. Further, the Potency in [4] was 9.02 µM (active). Moreover, the fluorescence, relative to Rose Bengal in assay [5] is 0.539% [at 18.6 µM]. Besides, the fluorescence, % of fluorescein control in [10] is -0.0599% [at 18.6 µM]. In addition, in assay [6], the fluorescence, % of triamterene was 0.0756% [at 18.6 µM]. Besides, the fluorescence, % of fluorescent control in assay [7] is 0.0414% [at 18.6 µM].

As to `CC(=O)Oc1cccc2c1C(=O)c1c(OC(C)=O)cc(C(=O)O)cc1C2=O`, the Potency result in [8], in assay [2] and in [3] was “inactive” in each case. For the same compound, the Potency in assay [4] is 13.3 µM (active). Besides, the outcome in [5], in assay [10] and in [7] was inactive.

As for `OCCOc1cccc(OCCO)c1`, the Potency result in assay [8], in assay [2], in assay [3], in [9], in assay [4] and in [6] was “inactive” in each case. Besides, the result in assay [5], in assay [10] and in assay [7] was inactive.

Take `O=C(Nc1ccccc1)c1cc([N+](=O)[O-])ccc1Cl`: the Potency result in [8], in [2], in [3], in [9] and in assay [6] was “inactive” throughout. Also, the call in [5], in assay [10] and in assay [7] was inactive.

`N#Cc1ccc(CC(=O)c2cccc(C(F)(F)F)c2)cc1`: the Potency result in assay [8], in assay [2], in assay [3] and in [6] was “inactive” throughout. For the same compound, the Potency in assay [9] was 48.6 µM (active). The outcome in assay [5], in assay [10] and in assay [7] was inactive.

In the case of `OCCc1ccncc1`, the Potency result in assay [8], in assay [2], in [3], in assay [9] and in assay [6] was “inactive” each time. Besides, the call in assay [5], in assay [10] and in [7] was inactive.

As to `CC[C@H](NC(C)C)[C@H](O)c1ccc(O)c2[nH]c(=O)ccc12`, the Potency entry in assay [8], in assay [2], in [3], in assay [9] and in assay [4] was “inactive” throughout. The compound was classed as inactive in assay [5], in [10] and in [7]. Moreover, the Potency in assay [6] is 11.2 µM [fluorescent] (active).

Take `O=C(Nc1ccc2c(c1)Cc1ccccc1-2)C(F)(F)F`: the Potency entry in [1] and in [3] was “inactive” each time. Further, the Potency in assay [4] is 17.2 µM (active). Moreover, the outcome in [5], in assay [10] and in assay [7] was inactive.

Turning to `CCC[Si](OC)(OC)OC`, the Potency result in assay [8], in assay [2], in [3], in [9], in assay [4] and in assay [6] was “inactive” each time. Further, the outcome in assay [5], in assay [10] and in assay [7] was inactive.

With `CC1=C(C)C(=O)C(CCCCC#CCCCC#CCO)=C(C)C1=O`, the Potency entry in [8], in assay [2], in [3], in assay [9] and in assay [6] was “inactive” throughout. Also, the compound was classed as inactive in assay [5], in assay [10] and in [7].

`COC(=O)c1cc(Cl)ccc1[N+](=O)[O-]`: the Potency entry in [8], in assay [2], in assay [3], in [9], in assay [4] and in assay [6] was “inactive” throughout. Besides, the compound was classed as inactive in assay [5], in assay [10] and in assay [7].

With `C=CC(C)CCC=C(C)C` (stereo not given), the Potency result in assay [8], in assay [2], in assay [3] and in assay [9] was “inactive” in each case. The compound was classed as inactive in assay [5], in assay [10] and in [7].

Consider `NC(=O)c1ccccc1`, for which the Potency entry in assay [8], in [2], in [3], in assay [9], in assay [4] and in assay [6] was “inactive” throughout. Moreover, the call in [5], in assay [10] and in [7] was inactive.

Turning to `CCCN(C1CCN(C(=O)C2CCNCC2)CC1)[C@@H]1CCc2ccc(OC)cc2C1`, the Potency entry in assay [8], in assay [2], in assay [3], in assay [9] and in [6] was “inactive” in each case. Also, the call in [5] and in [7] was inactive.

Regarding `CC(=O)OCC(=O)[C@@]1(O)CC[C@H]2[C@@H]3CCC4=CC(=O)C=C[C@]4(C)[C@@]3(F)[C@@H](O)C[C@@]21C`, the Potency result in [8], in [2], in assay [3] and in assay [9] was “inactive” each time. Moreover, in [5], the fluorescence, relative to Rose Bengal is -0.399% [at 18.6 µM]. Also, the fluorescence, % of fluorescein control in assay [10] was 0.0333% [at 18.6 µM]. Also, the fluorescence, % of triamterene in assay [6] was 0.0056% [at 18.6 µM]. The fluorescence, % of fluorescent control in assay [7] is 0.478% [at 18.6 µM].

With `Clc1cccc(C(c2ccc3nc[nH]c3c2)n2ccnc2)c1` (stereo not given), the Potency result in assay [8], in assay [2], in assay [3] and in assay [9] was “inactive” throughout. Moreover, the compound was classed as inactive in assay [5] and in assay [7].

With `CCC1=C(C)CN(C(=O)NCCc2ccc(S(=O)(=O)NC(=O)NC3CCC(C)CC3)cc2)C1=O` (stereo not given), the Potency entry in assay [8], in assay [2], in assay [3] and in assay [6] was “inactive” each time. The outcome in assay [5], in assay [10] and in assay [7] was inactive.
